Active and inactive are the calls of the source.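 Rule for the calls: active = Her2 level under about 52% in both replicate screens, with viability over 70% of control (limit read from the data); inconclusive = Her2 under the limit in one screen only, or viability under 70%; inactive = Her2 level above the set limit.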
system: not listed separately; experiment: Her2 expression decrease, cell viability multiplex – SKBR3 breast tumor cells, AlphaScreen, ATP viability, primary screen (AID 461); conditions: SKBR3 Her2 protein level, 18-24 h, measured here: SKBR3 viability, ATP luminescence, at 10 µM;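 for Her2 level: lower value means less Her2 protein in the cells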;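 for viability: percent of carrier control wells set as 100% viability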

Structure (SMILES) | viability [%]
CCOC(=O)C1CCN(c2c(NC3CCCCCCC3)c(=O)c2=O)CC1 | 90
Cc1c(/C(O)=C2/C(=O)C(=O)N(CCN3CCOCC3)C2c2cccs2)cnn1-c1ccccc1 (stereo not given) | 88
c1ccc(CSCc2cn3ccsc3n2)cc1 | 93.5
O=c1c2ccccc2nc(SCc2cn3ccsc3n2)n1-c1ccc(F)cc1 | 73
Cc1cnc(C(=O)Nc2ccc(N3CCN(C(=O)OC(C)(C)C)CC3)cc2)cn1 | 109
COc1ccccc1N(C)S(=O)(=O)c1ccc(C(=O)NC2=NCCS2)cc1 | 104
C/C(N)=C(/C#N)C(=O)COC(=O)c1cc(S(=O)(=O)N2CCCCC2)ccc1C | 88.5
O=C(NCc1ccc2c(c1)OCO2)c1ccc(NS(=O)(=O)c2ccc3c(c2)OCCO3)cc1 | 102
Cc1nnc(SCC(=O)NC(C)(C)C)n1CCc1ccccc1 | 93.5
CC(C)OC(=O)CSc1nnnn1-c1ccc2c(c1)OCCO2 | 99.5
Cc1sc2nc(SCC(=O)NCc3ccco3)n(CCc3ccccc3)c(=O)c2c1C | 102
CC(=O)Nc1ccn(-c2ccccc2)n1 | 83
O=P(O)(O)C(O)C(F)(F)C(F)(F)C(F)(F)C(F)F (stereo not given) | 108
COCCn1c(CN2CCN(c3ccccc3F)CC2)nc2c1c(=O)n(C)c(=O)n2C | 105
O=C(CN1CCN(C2CCCCC2)CC1)Nc1ccccc1-c1ccccc1 | 90.5
COc1ccc(NC(=O)C23CCC(C)(C(=O)C2)C3(C)C)cc1 (stereo not given) | 92.5
CC(C)(C)c1nc(CN2CCOCC2)ccc1O | 109
CC(NC(=O)c1ccc2c(c1)OCO2)C(c1cccs1)N1CCOCC1 (stereo not given) | 97.5
Cc1ccccc1NS(=O)(=O)c1cc(C(=O)N2CCCC2)ccc1C | 108
O=C(C1CCCO1)N1CCc2ccccc21 (stereo not given) | 85

Structure (SMILES) | viability [%]
CCc1ccc(NS(=O)(=O)c2ccc3[nH]cc(C(=O)N4CCCCC4)c(=O)c3c2)cc1 | 124
O=C1COc2ccc(C(=O)COC(=O)CCc3ccc(S(=O)(=O)N4CCOCC4)cc3)cc2N1 | 105
CC(C)CCNC(=O)C(c1ccco1)N(CC1CCCO1)C(=O)Cn1nnc2ccccc21 (stereo not given) | 100
CCOc1ccc(CCNC(=O)CCc2nc(-c3ccc(OC)cc3)no2)cc1OCC | 86.5
COc1cccc(-n2c(C)nc3c(cnn3-c3ccc(Cl)cc3)c2=O)c1 | 92.5
CCOC(=O)c1sc2nc(SCC#N)n(CCCN3CCCC3=O)c(=O)c2c1C | 80.5
COc1ccc(-c2nc(SC)n(S(=O)(=O)c3ccccc3)n2)cc1 | 80
CC(=O)NCc1cccc(CNC(C)=O)n1 | 84.5
Cc1ccc(-c2nc(N)n(C(=O)c3cccnc3)n2)cc1 | 86.5
CCOCCCNC(=O)c1cc2sc(Cl)cc2n1CC | 89
O=C(COc1ccc(S(=O)(=O)N2CCCC2)cc1Cl)NC1CC1 | 126
O=C(CSc1nc2ccccc2nc1SCC(=O)N1CCOCC1)N1CCOCC1 | 100
CCOc1ccc(/C=N/n2cnnc2)cc1 | 101
COc1cccc2cc(C(=O)N3CCc4ccccc43)c(=O)oc12 | 92
Cc1n[nH]c(C)c1S(=O)(=O)Nc1ccc2c(c1)OCCO2 | 93
O=C(Cn1c(C(=O)NCC2CCCO2)cc2sccc21)c1ccccc1 (stereo not given) | 94.5
Nn1cc(-c2ccccc2)nc1SCC(=O)N1CCN(S(=O)(=O)c2ccccc2)CC1 | 77
COc1cc(C(N)=O)ccc1OCc1ccccc1 | 86
CCCCn1c(CN(C)Cc2ccccc2)nc2c1c(=O)n(C)c(=O)n2C | 83
CCOc1ccc(-c2nc(S(=O)(=O)c3ccccc3)c(NCc3cccnc3)o2)cc1 | 97

target: Receptor tyrosine-protein kinase erbB-2 (Homo sapiens) (UniProt P04626); experiment: as above; conditions: 18-24 h, at 10 µM, stronger effect = lower value
Sequence (P04626 whole entry, looked up): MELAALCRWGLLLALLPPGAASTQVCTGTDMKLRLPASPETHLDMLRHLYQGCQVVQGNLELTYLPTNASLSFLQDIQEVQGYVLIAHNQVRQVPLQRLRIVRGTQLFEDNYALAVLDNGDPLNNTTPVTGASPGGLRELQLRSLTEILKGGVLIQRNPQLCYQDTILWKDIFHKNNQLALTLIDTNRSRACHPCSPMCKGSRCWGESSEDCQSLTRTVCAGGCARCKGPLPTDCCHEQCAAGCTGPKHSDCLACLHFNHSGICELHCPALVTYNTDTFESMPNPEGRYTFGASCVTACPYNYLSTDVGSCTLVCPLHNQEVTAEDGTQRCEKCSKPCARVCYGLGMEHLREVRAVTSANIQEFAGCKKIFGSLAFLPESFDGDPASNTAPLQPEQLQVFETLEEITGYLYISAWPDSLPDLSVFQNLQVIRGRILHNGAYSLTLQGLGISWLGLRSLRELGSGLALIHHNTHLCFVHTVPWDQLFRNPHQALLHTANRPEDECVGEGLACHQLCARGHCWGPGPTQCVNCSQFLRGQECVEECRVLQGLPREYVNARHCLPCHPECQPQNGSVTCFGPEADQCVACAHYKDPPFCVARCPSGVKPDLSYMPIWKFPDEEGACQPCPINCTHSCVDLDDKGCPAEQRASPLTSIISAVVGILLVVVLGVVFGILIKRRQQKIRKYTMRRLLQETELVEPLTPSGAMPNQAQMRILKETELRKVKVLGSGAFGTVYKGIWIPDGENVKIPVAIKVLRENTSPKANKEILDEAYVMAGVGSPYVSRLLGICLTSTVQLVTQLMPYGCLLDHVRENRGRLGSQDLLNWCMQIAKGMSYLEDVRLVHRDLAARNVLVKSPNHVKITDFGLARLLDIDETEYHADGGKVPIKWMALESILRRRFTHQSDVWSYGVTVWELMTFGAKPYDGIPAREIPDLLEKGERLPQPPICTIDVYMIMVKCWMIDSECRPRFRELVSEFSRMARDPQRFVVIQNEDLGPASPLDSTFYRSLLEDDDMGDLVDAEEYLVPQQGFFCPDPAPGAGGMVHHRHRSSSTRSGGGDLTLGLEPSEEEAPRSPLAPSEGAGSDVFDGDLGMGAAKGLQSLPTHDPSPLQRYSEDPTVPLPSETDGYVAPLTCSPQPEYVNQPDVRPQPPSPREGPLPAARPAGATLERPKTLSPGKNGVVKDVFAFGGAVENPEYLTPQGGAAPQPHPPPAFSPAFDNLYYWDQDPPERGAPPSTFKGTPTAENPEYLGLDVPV

Structure (SMILES) | Her2 level
CCOC(=O)C1CCN(c2c(NC3CCCCCCC3)c(=O)c2=O)CC1 | 112% (inactive)
Cc1c(/C(O)=C2/C(=O)C(=O)N(CCN3CCOCC3)C2c2cccs2)cnn1-c1ccccc1 (stereo not given) | 114% (inactive)
c1ccc(CSCc2cn3ccsc3n2)cc1 | 95.5% (inactive)
O=c1c2ccccc2nc(SCc2cn3ccsc3n2)n1-c1ccc(F)cc1 | 102% (inactive)
Cc1cnc(C(=O)Nc2ccc(N3CCN(C(=O)OC(C)(C)C)CC3)cc2)cn1 | 106% (inactive)
COc1ccccc1N(C)S(=O)(=O)c1ccc(C(=O)NC2=NCCS2)cc1 | 95% (inactive)
C/C(N)=C(/C#N)C(=O)COC(=O)c1cc(S(=O)(=O)N2CCCCC2)ccc1C | 79.5% (inactive)
O=C(NCc1ccc2c(c1)OCO2)c1ccc(NS(=O)(=O)c2ccc3c(c2)OCCO3)cc1 | 84.5% (inactive)
Cc1nnc(SCC(=O)NC(C)(C)C)n1CCc1ccccc1 | 92.5% (inactive)
CC(C)OC(=O)CSc1nnnn1-c1ccc2c(c1)OCCO2 | 84.5% (inactive)
Cc1sc2nc(SCC(=O)NCc3ccco3)n(CCc3ccccc3)c(=O)c2c1C | 86.5% (inactive)
CC(=O)Nc1ccn(-c2ccccc2)n1 | 105% (inactive)
O=P(O)(O)C(O)C(F)(F)C(F)(F)C(F)(F)C(F)F (stereo not given) | 77.5% (inactive)
COCCn1c(CN2CCN(c3ccccc3F)CC2)nc2c1c(=O)n(C)c(=O)n2C | 138% (inactive)
O=C(CN1CCN(C2CCCCC2)CC1)Nc1ccccc1-c1ccccc1 | 61% (inactive)
COc1ccc(NC(=O)C23CCC(C)(C(=O)C2)C3(C)C)cc1 (stereo not given) | 102% (inactive)
CC(C)(C)c1nc(CN2CCOCC2)ccc1O | 96.5% (inactive)
CC(NC(=O)c1ccc2c(c1)OCO2)C(c1cccs1)N1CCOCC1 (stereo not given) | 82.5% (inactive)
Cc1ccccc1NS(=O)(=O)c1cc(C(=O)N2CCCC2)ccc1C | 91.5% (inactive)
O=C(C1CCCO1)N1CCc2ccccc21 (stereo not given) | 92.5% (inactive)

Structure (SMILES) | Her2 level
CCc1ccc(NS(=O)(=O)c2ccc3[nH]cc(C(=O)N4CCCCC4)c(=O)c3c2)cc1 | 92% (inactive)
O=C1COc2ccc(C(=O)COC(=O)CCc3ccc(S(=O)(=O)N4CCOCC4)cc3)cc2N1 | 98% (inactive)
CC(C)CCNC(=O)C(c1ccco1)N(CC1CCCO1)C(=O)Cn1nnc2ccccc21 (stereo not given) | 100% (inactive)
CCOc1ccc(CCNC(=O)CCc2nc(-c3ccc(OC)cc3)no2)cc1OCC | 104% (inactive)
COc1cccc(-n2c(C)nc3c(cnn3-c3ccc(Cl)cc3)c2=O)c1 | 86% (inactive)
CCOC(=O)c1sc2nc(SCC#N)n(CCCN3CCCC3=O)c(=O)c2c1C | 73% (inactive)
COc1ccc(-c2nc(SC)n(S(=O)(=O)c3ccccc3)n2)cc1 | 114% (inactive)
CC(=O)NCc1cccc(CNC(C)=O)n1 | 82.5% (inactive)
Cc1ccc(-c2nc(N)n(C(=O)c3cccnc3)n2)cc1 | 87.5% (inactive)
CCOCCCNC(=O)c1cc2sc(Cl)cc2n1CC | 88% (inactive)
O=C(COc1ccc(S(=O)(=O)N2CCCC2)cc1Cl)NC1CC1 | 108% (inactive)
O=C(CSc1nc2ccccc2nc1SCC(=O)N1CCOCC1)N1CCOCC1 | 98% (inactive)
CCOc1ccc(/C=N/n2cnnc2)cc1 | 94.5% (inactive)
COc1cccc2cc(C(=O)N3CCc4ccccc43)c(=O)oc12 | 74% (inactive)
Cc1n[nH]c(C)c1S(=O)(=O)Nc1ccc2c(c1)OCCO2 | 98.5% (inactive)
O=C(Cn1c(C(=O)NCC2CCCO2)cc2sccc21)c1ccccc1 (stereo not given) | 100% (inactive)
Nn1cc(-c2ccccc2)nc1SCC(=O)N1CCN(S(=O)(=O)c2ccccc2)CC1 | 96% (inactive)
COc1cc(C(N)=O)ccc1OCc1ccccc1 | 83.5% (inactive)
CCCCn1c(CN(C)Cc2ccccc2)nc2c1c(=O)n(C)c(=O)n2C | 101% (inactive)
CCOc1ccc(-c2nc(S(=O)(=O)c3ccccc3)c(NCc3cccnc3)o2)cc1 | 94% (inactive)

— PubChem BioAssay
